# In PubChem BioAssay (NCATS):
# Inconclusive results are not listed. Unmarked numbers belong to inactive results. Active and inactive are the calls of the source. Calls follow the shape of the dose curve; as a rule, active = well fitted inhibition curve with a large enough effect; inconclusive = small, poorly fitted or top-dose-only effect; inactive = flat fitted curve, though single readings scatter. Numbered stars: 1 amine (or outer) side, 2 acyl side, 3 side chain; on linkers, the order of the positions; unused ones are H or OH. Bridge positions count the residues as written; N and C are the ends. Square brackets hold non-standard residues; d marks the D form. Peptide text beside a SMILES is read from it. I, II: the chains in the order shown. Actinocin(9to1) = Cc1c2oc3c(C)ccc(C(=O)[*:1])c3nc-2c(C(=O)[*:2])c(N)c1=O; NMeV = CN[C@H](C(=O)O)C(C)C; Sar = CNCC(=O)O
# Test system: CP203
# Assay: qHTS profiling for inhibitors of Plasmodium falciparum proliferation (AID 504749); also: nearly all actives have a fitted effect of over 60% in size;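 as to activity, negative = inhibition: 0% = DMSO vehicle and full inhibition = artemisinin control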
# Details: P. falciparum in erythrocytes, SYBR Green DNA, 72 h; series mostly up to 28.7 µM; activity, negative = inhibition: at the top concentration
# From the text: NIH National Institute of Allergy and Infectious Diseases [NIAID] NIH Chemical Genomics Center [NCGC] MLPCN Grant: None Assay Provider: Xinzhuan Su, NIAID NCGC Assay Overview: Plasmodium falciparum is a virulent malarial parasite that kills 1-2 million people worldwide each year. Transmitted by mosquitoes, the sporozoite form of the parasite enters the blood stream to infect hepatocytes, where they become merozoites that infect red blood cells (erythrocytes). Within erythrocytes, merozoites begin a […] cycle of growth and division, after which the parasite is released to infect new red blood cells. Gametocytes, which form within erythrocytes as well, circulate in the bloodstream and are ingested by the mosquito, thereby completing the life cycle. To profile malarial isolates for differential chemical responses and to identify inhibitors of malarial growth, an assay that measures P. falciparum growth and replication within erythrocytes was employed. This assay uses a DNA binding fluorescent dye (SYBR Green) to detect parasite DNA following cell lysis. Because mature erythrocytes lack DNA, only Plasmodium-derived DNA is detected.
# NCGC Assay Protocol Summary: The SYBR Green viability assay was adapted from a method described previously (Plouffe et al., 2008). For screening 3 ul culture medium was dispensed into 1536 well black clear bottom plates (Aurora Biotechnologies) using a Multidrop Combi (Thermo Fisher Scientific Inc.), 23 nL compounds in DMSO were added by a pin tool (Kalypsys), and 5 ul of erythrocytes infected with P. falciparum (0.3% parasitemia, 2.5% hematocrit final concentration) were added. The plates were incubated at 37 C in a humidified incubator in 5% CO2 for 72 h, and 2 ul lysis buffer (20 mM Tris HCl, 10 mM EDTA, 0.16% saponin, 1.6% triton X, 10X SYBR Green I supplied as 10,000X […] by Invitrogen) was added to each well. The plates were mixed for 25 sec with gentle shaking and incubated overnight at room temperature in the dark. The following morning, fluorescence intensity at 485(14) nm excitation and 535(25) nm emission wavelengths was measured on an EnVision (Perkin Elmer) plate reader. Plate reads were normalized relative to the control inhibitor (0.29 uM artemisinin) and vehicle (DMSO) wells present on each plate and then corrected by an algorithm using vehicle-only control plates at the beginning and end of the compound plate stack.
# Potency is read from the fitted curve at half-maximal effect.
Structure (SMILES),"activity, negative = inhibition",Potency
CC(=O)OCC(=O)[C@@]1(OC(C)=O)[C@@H](C)C[C@H]2[C@@H]3C[C@H](F)C4=CC(=O)C=C[C@]4(C)[C@@]3(F)[C@@H](O)C[C@@]21C,-1.51%,–
CCn1cc(C(=O)O)c(=O)c2cnc(N3CCCC3)nc21,-9.03% [at 12.8 µM],–
Oc1c(Cl)cc(Cl)cc1Sc1cc(Cl)cc(Cl)c1O,4.53%,–
CN=C(NC#N)NCCSCc1csc(N=C(N)N)n1,1.64%,–
CC1(C)CCC(NC(=O)[C@@H](N)CCC(=O)O)CC1,2.65%,–
Oc1c(I)cc(Cl)c2cccnc12,3.79%,–
CCCCCCCCCCCCCCCC[N+](C)(C)CC,–,10.7 µM (active)
CCOC(=O)OC(C)OC1=C(C(=O)Nc2ccccn2)N(C)S(=O)(=O)c2ccccc21 (stereo not given),3.3%,–
C[C@@H]1C(=O)NC2=Nc3cccc(Cl)c3CN21,-6.43%,–
COc1cccc(CCc2ccccc2OCC(CN(C)C)OC(=O)CCC(=O)O)c1 (stereo not given),–,3.38 µM (active)
O=C(O)CNC(=O)c1ccccc1,1.67%,–
Oc1ccc(O)cc1,–,15.1 µM (active)
COCc1c(C(C)C)nc(C(C)C)c(/C=C/[C@@H](O)C[C@@H](O)CC(=O)O)c1-c1ccc(F)cc1,-14.5%,–
CCOC(=O)n1ccn(C)c1=S,-0.831% [at 12.8 µM],–
COc1cc(OC)cc(OC)c1,-0.51%,–
O=C1CCC(c2ccc(-n3ccnc3)cc2)=NN1,3.43%,–
CCCCCCCCCCCCCCCCCC(=O)OCC(O)CO (stereo not given),0.46%,–
CC(=O)OCC(=O)NCCCOc1cccc(CN2CCCCC2)c1,-1.28%,–
CCCCCCC[N+](CC)(CC)CCCCc1ccc(Cl)cc1,–,1.81 µM (active)
CCCCCCCCCCCCCCNCCO,-16.6%,–

Structure (SMILES),"activity, negative = inhibition",Potency
CCOC(=O)COc1ccc2c(C)c(CCN(CC)CC)c(=O)oc2c1Cl,3.45%,–
O=C(Nc1ccc(Cl)c(Cl)c1)C1CC1,-7.53%,–
CNCCC=C1c2ccccc2CCc2ccccc21,–,7.57 µM (active)
Cc1cc(N)c2cc(NC(=O)Nc3ccc4nc(C)cc(N)c4c3)ccc2n1,–,5.36 µM (active)
Cc1c(C)n(CCN(C)C)c2ccc(C(=O)OCCN(C)C)cc12,12.3%,–
CCOc1ccc(NC(=O)CC(C)O)cc1 (stereo not given),-6.51%,–
Cc1c(N(C)CS(=O)(=O)O)c(=O)n(-c2ccccc2)n1C,5.8% [at 12.8 µM],–
O=C1OC(c2ccc(O)cc2)(c2ccc(O)cc2)c2ccccc21,1.72%,–
Cc1ccnc(NS(=O)(=O)c2ccc(N)cc2)n1,1.82% [at 12.8 µM],–
CC(C)NC[C@@H](O)COc1cccc2ccccc12,–,10.7 µM (active)
Cc1ccc(O)c2ncccc12,9.71%,–
C[C@H]1C[C@H]2[C@@H]3CCC4=CC(=O)C=C[C@]4(C)[C@@]3(Cl)[C@@H](O)C[C@]2(C)[C@@]1(O)C(=O)CO,-19.1%,–
O=S1(=O)c2cccc3cccc(c23)N1CCCN1CCN(c2ccc(F)cc2)CC1,-3.82%,–
C1CCc2nnnn2CC1,0.718%,–
COc1cc2c(cc1OC)C(C(C(=O)N(CCc1ccc(OC)c(OC)c1OC)CCc1ccc(OC)c(OC)c1OC)c1ccccc1)=NCC2 (stereo not given),–,6.75 µM (active)
Nc1ccc(C(=O)O)cc1,-1.99%,–
COc1ccc(C2C(=O)c3ccccc3C2=O)cc1,-8.84%,–
Oc1ccc(Cl)c2cccnc12,-1.44%,–
"Cc1c2oc3c(C)ccc(C(=O)N[C@@H]4C(=O)N[C@H](C(C)C)C(=O)N5CCC[C@H]5C(=O)N(C)CC(=O)N(C)[C@@H](C(C)C)C(=O)O[C@@H]4C)c3nc-2c(C(=O)N[C@@H]2C(=O)N[C@H](C(C)C)C(=O)N3CCC[C@H]3C(=O)N(C)CC(=O)N(C)[C@@H](C(C)C)C(=O)O[C@@H]2C)c(N)c1=O (I: T[dV]P[Sar][NMeV] / II: T[dV]P[Sar][NMeV]; ester I:1-I:C, II:1-II:C; linker I:N-II:N via Actinocin(9to1))",–,0.006 µM (active)
CC(O)(P(=O)(O)O)P(=O)(O)O,-14.2%,–
